Laboratory results reported in PubChem BioAssay AID2205 (University of Pittsburgh Molecular Library Screening Center, 2009).
The campaign covered roughly 200,000 compounds. About 1,600 (0.8%) were called active. This is one part of a sample in which actives are shown more often than they occur.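 Rule for the calls: active = plate Z-score above 3 for both tubulin-high and condensed-nucleus cell shares, with cell loss under 80%, at 10 µM; inactive = the rest, inconclusive results apart.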

Assay: microtubule stabilizers in HeLa cells, primary screen, imaging, high-content imaging (AID 2205);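 for % tubulin-high responders: anti alpha tubulin signal scored within the nucleus-defined area of each cell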;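 for toxicity: 0% = mean cell density of plate MIN control wells and 100% = no cells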
Conditions: HeLa tubulin immunostaining HCS, 24 h, at 10 µM; % Hoechst-high responders: measured here: nuclear condensation Hoechst responders, stronger effect = higher value, share of cells brighter than vehicle mean+2SD; % tubulin-high responders: stronger effect = higher value, share of cells brighter than vehicle mean+2SD; toxicity: measured here: cytotoxicity by cell density
With `CCOc1ccc(Br)cc1S(=O)(=O)Nc1ccc(C(=O)OC(C)C(=O)N(C)c2ccccc2)cc1` (configuration not stated) the % Hoechst-high responders was 0.626%, the % tubulin-high responders was 6.66% (inactive) and the toxicity was 0.658%. With `CC(C)C(=O)Nc1cccc(NC(=S)NC(=O)C(c2ccccc2)c2ccccc2)c1` the % Hoechst-high responders was 44%, the % tubulin-high responders was 30.3% (active) and the toxicity was 36.2%. In the case of `Cc1cc(C)n(-c2nc(C(F)(F)F)nc3ccccc23)n1`, the % Hoechst-high responders is reported as 2.48%, the % tubulin-high responders is reported as 5.42% (inactive) and the toxicity is reported as 5.25%. For `CCOC(=O)c1c(C)[nH]c(C(=O)COc2ccc3c(c2)OCO3)c1C`, the % Hoechst-high responders was 3.29%, the % tubulin-high responders was 2.42% (inactive) and the toxicity was 11.4%. With `Cc1[nH]n(-c2ccc(Cl)cc2)c(=O)c1/C=N/n1c(C)nc2ccccc2c1=O` the % Hoechst-high responders was 2.61%, the % tubulin-high responders was 5.31% (inactive) and the toxicity was 6.25%. For `CCC(=O)Nc1cccc(NC(=O)c2cccnc2)c1`, the % Hoechst-high responders was 1.83%, the % tubulin-high responders was 4.1% (inactive) and the toxicity was 8.32%. For `CCc1ccc(NC(=O)CC2C(=O)NCCN2C(=S)Nc2ccccc2)cc1` (configuration not stated), the % Hoechst-high responders was 3%, the % tubulin-high responders was 3.9% (inactive) and the toxicity was 11.2%. In the case of `C/C(CC1CC(C)(C)OC1=O)=N/Nc1nc(-c2ccccc2)cs1` (configuration not stated), the % Hoechst-high responders is reported as 2.24%, the % tubulin-high responders is reported as 6.39% (inactive) and the toxicity is reported as 11.5%. For `Cc1csc(CN(C)C(=O)CC2C(=O)NCCN2CC(C)(C)C)n1` (configuration not stated), the % Hoechst-high responders was 2.16%, the % tubulin-high responders was 2.8% (inactive) and the toxicity was 7.49%. For `COc1ccc(C(=O)NN(C)c2nc(-c3ccccc3)cc(C)c2S(C)(=O)=O)cc1`, the % Hoechst-high responders was 3.04%, the % tubulin-high responders was 2.71% (inactive) and the toxicity was 4.33%. For `COc1cc2c(cc1OC)C(c1ccc(C)o1)CC(=O)N2` (configuration not stated), the % Hoechst-high responders was 2.57%, the % tubulin-high responders was 2.94% (inactive) and the toxicity was 5.58%. In the case of `Cc1ccc(S(=O)(=O)N(C)C)cc1NC(=O)c1ccccc1Br`, the % Hoechst-high responders is reported as 2.26%, the % tubulin-high responders is reported as 1.77% (inactive) and the toxicity is reported as 6.59%. In the case of `CC(/C=N/NC(=O)c1ccncc1)=C\c1ccco1`, the % Hoechst-high responders is reported as 2.03%, the % tubulin-high responders is reported as 3.19% (inactive) and the toxicity is reported as 5.26%. In the case of `CCOC(=O)c1sc2nc(CSCC(=O)OCc3ccc(C(=O)OC)o3)[nH]c(=O)c2c1C`, the % Hoechst-high responders is reported as 1.26%, the % tubulin-high responders is reported as 1.86% (inactive) and the toxicity is reported as 6.86%. With `COC(=O)CSC1=C(C#N)C(c2ccccc2OC)C(C(=O)OC)C(=O)N1` (configuration not stated) the % Hoechst-high responders was 1.9%, the % tubulin-high responders was 3.79% (inactive) and the toxicity was 6.69%. For `Cc1nn(CC2CC2)c(=O)n1N(C)c1ncc(C(F)(F)F)cc1Cl`, the % Hoechst-high responders was 3.3%, the % tubulin-high responders was 5.71% (inactive) and the toxicity was 3.78%. In the case of `O=C(NC(=S)Nc1ccc(S(=O)(=O)N2CCOCC2)cc1)c1ccccc1[N+](=O)[O-]`, the % Hoechst-high responders is reported as 1.54%, the % tubulin-high responders is reported as 3.32% (inactive) and the toxicity is reported as 3.74%. In the case of `CCCCN1C(=O)CCC(C(=O)O)C1c1ccc(OC)cc1` (configuration not stated), the % Hoechst-high responders is reported as 2.91%, the % tubulin-high responders is reported as 4.23% (inactive) and the toxicity is reported as 11.7%. In the case of `Fc1ccc2c(c1)C(c1cccnc1)=NNC(c1cccs1)=N2`, the % Hoechst-high responders is reported as 34.4%, the % tubulin-high responders is reported as 13.2% (active) and the toxicity is reported as 33.1%. With `CC(C)CNC(=O)CC(NCC(C)C)C(=O)O` (configuration not stated) the % Hoechst-high responders was 2.02%, the % tubulin-high responders was 2.59% (inactive) and the toxicity was 6.47%. For `COc1ccc(-n2c(C)nn(CC3CC3)c2=O)cc1`, the % Hoechst-high responders was 1.41%, the % tubulin-high responders was 0.918% (inactive) and the toxicity was 4.19%. For `CCOc1cccc(-c2nnc3sc(COc4ccc(OC)cc4)nn23)c1`, the % Hoechst-high responders was 1.53%, the % tubulin-high responders was 1.43% (inactive) and the toxicity was 2.39%. With `Cc1ccc(C(=O)NC(=S)Nc2ccccc2C)cc1` the % Hoechst-high responders was 1.22%, the % tubulin-high responders was 1.11% (inactive) and the toxicity was 8.22%. In the case of `COc1cccc(C(=O)Nc2ccc(N3CCCC3)cc2)c1`, the % Hoechst-high responders is reported as 30.7%, the % tubulin-high responders is reported as 25.7% (active) and the toxicity is reported as 50.6%. With `COc1ccc(Nc2oc(-c3ccccc3Cl)nc2C#N)cc1` the % Hoechst-high responders was 19.8%, the % tubulin-high responders was 22.5% (active) and the toxicity was 63.9%. With `C=CCn1c(CC(=O)Nc2cccc(OC)c2)nnc1SCC(=O)NC1CCCCC1` the % Hoechst-high responders was 1.48%, the % tubulin-high responders was 3.27% (inactive) and the toxicity was 1.42%. With `O=C(NN=C1CCC(=NNC(=O)c2cccnc2)CC1)c1cccnc1` the % Hoechst-high responders was 2.04%, the % tubulin-high responders was 1.75% (inactive) and the toxicity was 6.55%. For `CCN1/C(=C/c2ccc3ccc(C)cc3[n+]2CC)Sc2ccccc21`, the % Hoechst-high responders was 2.38%, the % tubulin-high responders was 4.83% (inactive) and the toxicity was 9.09%. With `O=c1oc2ccccc2cc1-c1cn(-c2ccccc2)c(=S)[nH]1` the % Hoechst-high responders was 36.5%, the % tubulin-high responders was 12.5% (active) and the toxicity was 39.3%. With `CCCCn1c(N)c(N(CC)C(=O)/C=C/c2ccco2)c(=O)[nH]c1=O` the % Hoechst-high responders was 2.6%, the % tubulin-high responders was 6.6% (inactive) and the toxicity was 4.9%. In the case of `CCOc1cccc(/C=C/c2ccc3ccccc3n2)c1OC(C)=O`, the % Hoechst-high responders is reported as 3.95%, the % tubulin-high responders is reported as 5.51% (inactive) and the toxicity is reported as 3.2%. With `O=C(COC(=O)c1cc(=O)[nH]c2ccccc12)Nc1nc(-c2cccc(Br)c2)cs1` the % Hoechst-high responders was 3.67%, the % tubulin-high responders was 2.11% (inactive) and the toxicity was 8.74%. In the case of `CCOC(=O)CCCN1CC(O)=C(c2nc3ccccc3s2)C1=N`, the % Hoechst-high responders is reported as 2.61%, the % tubulin-high responders is reported as 4.95% (inactive) and the toxicity is reported as 2.95%. For `O=C(NC1CCCCCC1)c1cccnc1Sc1ccc(Cl)cc1`, the % Hoechst-high responders was 1.73%, the % tubulin-high responders was 4.58% (inactive) and the toxicity was 7.66%. In the case of `CCOc1ccc(C2c3[nH]c4ccccc4c3CCN2Cc2cn(CC)nc2C)cc1` (configuration not stated), the % Hoechst-high responders is reported as 3.06%, the % tubulin-high responders is reported as 2.78% (inactive) and the toxicity is reported as 2.13%. In the case of `Cc1[nH]n(-c2ccccc2)c(=O)c1/C=N/NC(=O)c1ccoc1C`, the % Hoechst-high responders is reported as 1.51%, the % tubulin-high responders is reported as 1.79% (inactive) and the toxicity is reported as 2.88%. In the case of `Cc1c(CN2CCC(CO)(CCOc3ccccc3)CC2)[nH]c2ccc(Cl)cc12`, the % Hoechst-high responders is reported as 7.79%, the % tubulin-high responders is reported as 27.6% (active) and the toxicity is reported as 29.9%. In the case of `O=C1CC(N2CCN(c3ccc(F)cc3)CC2)C(=O)N1c1ccccc1` (configuration not stated), the % Hoechst-high responders is reported as 1.93%, the % tubulin-high responders is reported as 2.61% (inactive) and the toxicity is reported as 4.03%. In the case of `O=c1oc(-c2ccco2)nc2sc3c(c12)CCCCC3`, the % Hoechst-high responders is reported as 2.16%, the % tubulin-high responders is reported as 1.31% (inactive) and the toxicity is reported as 7.63%. In the case of `COc1ccc(-n2cc(CN(C)Cc3n[nH]c(=O)[nH]3)c(-c3cccc(F)c3)n2)cc1`, the % Hoechst-high responders is reported as 0.946%, the % tubulin-high responders is reported as 1.61% (inactive) and the toxicity is reported as 7.39%. For `CCS(=O)(=O)Nc1ccc(C2=NN(C(C)=O)C(c3cccs3)C2)cc1` (configuration not stated), the % Hoechst-high responders was 60.7%, the % tubulin-high responders was 26.1% (active) and the toxicity was 26.6%. With `COc1ccc2nc(Nc3nc4ccc(NC(C)=O)cc4s3)sc2c1` the % Hoechst-high responders was 3.35%, the % tubulin-high responders was 5.83% (inactive) and the toxicity was 4.23%. In the case of `CCO[C@H]1OC(C(=O)Nc2ccccc2)=C[C@@H](C2CC2)[C@@H]1CCCO`, the % Hoechst-high responders is reported as 1.42%, the % tubulin-high responders is reported as 1.2% (inactive) and the toxicity is reported as 3.73%. With `Cc1csc(NC(=O)Nc2ccccc2[N+](=O)[O-])n1` the % Hoechst-high responders was 2.72%, the % tubulin-high responders was 1.89% (inactive) and the toxicity was 4.62%. In the case of `Cc1cccc(OCCCC(=O)Nc2ccc(S(=O)(=O)N3CCCC3)cc2)c1`, the % Hoechst-high responders is reported as 2.42%, the % tubulin-high responders is reported as 3.34% (inactive) and the toxicity is reported as 1.31%. For `CCOC(=O)Cc1ncccc1C(=O)Nc1ccc(OC)cc1`, the % Hoechst-high responders was 2.23%, the % tubulin-high responders was 3.2% (inactive) and the toxicity was 5.66%. In the case of `Cc1cccc(C(=O)Nc2ccccc2C(=O)NCc2cccnc2)c1`, the % Hoechst-high responders is reported as 2.76%, the % tubulin-high responders is reported as 2.92% (inactive) and the toxicity is reported as 4.59%. For `COCC(C)n1c(C)cc(C(=O)COc2ccc(C)nc2[N+](=O)[O-])c1C` (configuration not stated), the % Hoechst-high responders was 1.67%, the % tubulin-high responders was 1.5% (inactive) and the toxicity was 6.06%. For `CSc1nc2ccc(NC(=O)c3c(F)cccc3F)cc2s1`, the % Hoechst-high responders was 3.31%, the % tubulin-high responders was 2.54% (inactive) and the toxicity was 0.69%. For `Cc1ccc2nc(-c3cccc(Br)c3)cc(C(=O)Nn3cnnc3)c2c1`, the % Hoechst-high responders was 3.03%, the % tubulin-high responders was 6.01% (inactive) and the toxicity was 5.1%. For `COc1ccc(C(=O)N2CCc3cc(OC)c(OC)cc3C2c2cccc([N+](=O)[O-])c2)cc1` (configuration not stated), the % Hoechst-high responders was 33.6%, the % tubulin-high responders was 45.1% (active) and the toxicity was 30.8%. With `Cc1c(/C=N\NC(=O)c2cc3ccccc3o2)c2ccccc2n1C` the % Hoechst-high responders was 21.2%, the % tubulin-high responders was 38.7% (active) and the toxicity was 75.1%. In the case of `CN1C(=O)/C(=C\c2ccc(-c3ccccc3)o2)SC1=S`, the % Hoechst-high responders is reported as 1.77%, the % tubulin-high responders is reported as 6.05% (inactive) and the toxicity is reported as 4.81%. In the case of `CC(=O)c1cc(-c2ccccc2)n(CC(=O)NC2CCCCC2)c1C`, the % Hoechst-high responders is reported as 1.48%, the % tubulin-high responders is reported as 1.98% (inactive) and the toxicity is reported as 2.82%.
